“And” between values parts separate entries of the source, which are not always exact repeats. Equal values may be shown once. The source made the active and inactive calls.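 How the source made its calls, unless noted: active means thallium flux through the channel raised or lowered by more than 3 SD from vehicle-only wells, actives on both sides; inactive means the rest.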
What was measured:
[1] = Wnt pathway potentiators raising nuclear beta-catenin – imaging, WNT3A-conditioned medium, mouse C2C12, NPC library, primary screen (AID 1117326; in the data active means nuclear beta-catenin stimulation mostly above about 4.2%, no sharp cut-off; inactive means mostly below about 10%); details: stronger effect = higher value
[2] = stimulators of insulin release from INS-1E, primary screen, cell-based, 5 mM glucose, NPC library (AID 1117329;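 active means compound raises insulin release from rat beta cells at 5 mM glucose, no numeric limit stated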); details: rat INS-1E insulin secretion, at 10 µM, stronger effect = higher value
[3] = growth inhibition of GSK3B-pretreated HCT116 cells – cell-based, CellTiter-Glo, 0.2 to 20 µM (AID 1117336;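 active means compounds lowering colon cancer cell viability after pretreatment blocking the GSK3B kinase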); details: HCT116 viability after GSK3B inhibitor, at 20 µM, stronger effect = higher value
[4] = inhibition of endothelial tube formation, primary screen, imaging, VEGF stimulated, CD31 staining, tube area, NPC library (AID 1117340;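 active means compound that reduces growth-factor-driven endothelial tube area in a mixed cell culture, no cutoff stated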); details: VEGF-stimulated ADSC/ECFC co-culture, at 10 µM, stronger effect = higher value
[5] = GLP1 release stimulators, primary, NCI-H716, NPC library (AID 1117341;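 active means compound raises GLP1 secretion from the human gut endocrine cells, with no numeric limit stated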); details: NCI-H716 cells, at 10 µM, stronger effect = higher value
[6] = HCT116 colon cancer cell growth inhibition, primary screen, CellTiter-Glo luminescence, NPC library (AID 1117342;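 active means compounds that lower survival of HCT116 colon cancer cells in the luminescence readout, no numeric limit stated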); details: at 20 µM (top of the series)
[7] = reduced SW480 viability measured with CellTiter-Glo, NPC library, primary (AID 1117343;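 active means compounds that lower viability of the colon cancer cells in the luminescence readout, with no numeric limit stated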); details: CellTiter-Glo luminescence; at 20 µM (top of the series)
[8] = NPC library primary testing for decreased DLD-1 cell viability via CellTiter-Glo (AID 1117346;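 active means compounds that lower survival of DLD-1 colon cancer cells in the luminescence readout, no cutoff given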); details: DLD-1 viability, CellTiter-Glo luminescence; at 20 µM (top of the series)
[9] = target: 6-phosphogluconate dehydrogenase, decarboxylating (Homo sapiens) (UniProt P52209); assay: inhibition of human phosphogluconate dehydrogenase – biochemical, recombinant enzyme, NADPH absorbance, primary screen (AID 1159550;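 active means at least 20% inhibition of 6-phosphogluconate dehydrogenase activity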); details: recombinant 6PGD, NADPH absorbance 341 nm; at 10 µM; stronger effect = higher value
[10] = EMT-state selective cytotoxicity in co-culture – imaging, PC-3E GFP, TEM4-18 mCherry, primary screen (AID 1345086;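 active means compounds killing one labelled cell type while sparing the other, by normalised counts and ratio limits, not self-fluorescent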;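 on all read-outs here: cells exposed to compound for 72 h before imaging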;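 on red/green cell ratio (normalised): normalised mesenchymal count divided by normalised epithelial count so high means epithelial killing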); details: PC-3E GFP / TEM4-18 mCherry co-culture, imaging cell counts, at 1 µM; for red/green cell ratio (normalised): actives lie on both sides, counts scaled to control wells, 1 = unselective
[11] = MELAS cybrid and Rieske KO viability enhancers – cell-based, MELAS cybrids, Rieske KO mouse fibroblasts, CellTiter-Glo, primary screen (AID 1508586;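 active means mean z-score across replicates of 1.96 or higher in either the MELAS or the Rieske mutant cell line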;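 further: z relative to plate mean and SD of compound and empty wells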); details: low glucose
[12] = target: NAD(+) hydrolase SARM1 (Homo sapiens) (UniProt Q6SZW1); assay: blocking NAD cleavage by SARM1 SAM-TIR – cell lysate, NAD-Glo luminescence (AID 1508614;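 active means compound whose remaining NAD level is above about 45 nM, limit read from the data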); details: SAM-TIR HEK293T lysate NADase, at 1 µM, stronger effect = higher value
[13] = target: Mitogen-activated protein kinase 7 (Homo sapiens) (UniProt Q13164); assay: Gal4-ERK5 driven luciferase induction – cell-based, HTS, primary screen (AID 1508626;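 active means luciferase signal above three times the same-plate solvent-only control wells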;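 further: luciferase driven by Gal4-ERK5 fusion binding five Gal4 sites before minimal TATA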); details: HeLa Gal4-ERK5 transactivation, 18 h, at 5 µM, stronger effect = higher value
F380Y = assay: BK channel mutant inhibitors and activators – cell-based, U2OS BacMam, thallium flux, beta subunits, selectivity assay, profiling panel (AID 1259406); details: U2OS BacMam BK variants, at 30 µM;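 further: initial slope of Thallos dye fluorescence rise after thallium is added; log ratio against the mean of 0.3% DMSO vehicle wells on the same plate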
F380Y/beta2Delta = assay: as above; details: U2OS BacMam BK variants, at 30 µM
[14] = target: Calcium-activated potassium channel subunit alpha-1 (Homo sapiens) + Leucine-rich repeat-containing protein 26 (Homo sapiens) (UniProt Q12791+Q2I0M4); assay: as above; details: U2OS BacMam BK variants, F380Y/Slo1WT/gamma1, at 30 µM
R275C = assay: as above; details: U2OS BacMam BK variants, at 30 µM
R275C/beta1 = assay: as above; details: U2OS BacMam BK variants, at 30 µM
R275C/beta2Delta = assay: as above; details: U2OS BacMam BK variants, at 30 µM
[15] = viability loss with induced miR-34 in A549 – imaging, A549 dox-inducible miR-34, nuclei and caspase counts, primary screen (AID 1347080;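 active means compounds whose cell count with miR-34 switched on is under 0.7 times the count with it off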); details: A549 miR-34 inducible, Hoechst nuclei count, 48 h
[16] = measured here: epithelial PC-3E GFP cell survival
[17] = measured here: mesenchymal TEM4-18 mCherry cell survival
[18] = MELAS cybrid survival, CellTiter-Glo 48 h, stronger effect = higher value
[19] = Rieske KO mouse fibroblast survival, CellTiter-Glo 72 h
[20] = stronger effect = lower value, cell number ratio, induced over uninduced
[21] = measured here: relative caspase fold change +Dox/-Dox
[22] = measured here: total cells with miR-34 induction, stronger effect = lower value
[23] = measured here: total cells without miR-34 induction

NAD(+) hydrolase SARM1 (Homo sapiens), sequence (Q6SZW1 whole entry, looked up, the tested form may be a part): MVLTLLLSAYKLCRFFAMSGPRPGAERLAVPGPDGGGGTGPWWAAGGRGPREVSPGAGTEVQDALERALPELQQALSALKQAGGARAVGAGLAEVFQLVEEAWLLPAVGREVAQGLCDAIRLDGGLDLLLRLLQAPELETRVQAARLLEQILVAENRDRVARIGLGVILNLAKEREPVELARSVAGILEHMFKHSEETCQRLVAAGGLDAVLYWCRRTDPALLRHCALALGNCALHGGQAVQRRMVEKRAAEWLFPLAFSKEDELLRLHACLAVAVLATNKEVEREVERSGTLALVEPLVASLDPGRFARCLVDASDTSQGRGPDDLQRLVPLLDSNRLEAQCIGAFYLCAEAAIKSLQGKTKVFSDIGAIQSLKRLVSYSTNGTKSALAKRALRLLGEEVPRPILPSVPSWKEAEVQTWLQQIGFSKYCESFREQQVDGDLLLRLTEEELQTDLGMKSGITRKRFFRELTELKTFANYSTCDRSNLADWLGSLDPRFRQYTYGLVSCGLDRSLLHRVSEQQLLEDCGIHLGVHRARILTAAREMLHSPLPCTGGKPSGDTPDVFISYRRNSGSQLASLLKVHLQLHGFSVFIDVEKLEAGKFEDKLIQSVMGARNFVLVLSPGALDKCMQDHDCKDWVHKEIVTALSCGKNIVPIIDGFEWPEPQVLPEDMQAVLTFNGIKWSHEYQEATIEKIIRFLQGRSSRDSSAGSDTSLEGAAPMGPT
Mitogen-activated protein kinase 7 (Homo sapiens), sequence (Q13164 whole entry, looked up, the tested form may be a part): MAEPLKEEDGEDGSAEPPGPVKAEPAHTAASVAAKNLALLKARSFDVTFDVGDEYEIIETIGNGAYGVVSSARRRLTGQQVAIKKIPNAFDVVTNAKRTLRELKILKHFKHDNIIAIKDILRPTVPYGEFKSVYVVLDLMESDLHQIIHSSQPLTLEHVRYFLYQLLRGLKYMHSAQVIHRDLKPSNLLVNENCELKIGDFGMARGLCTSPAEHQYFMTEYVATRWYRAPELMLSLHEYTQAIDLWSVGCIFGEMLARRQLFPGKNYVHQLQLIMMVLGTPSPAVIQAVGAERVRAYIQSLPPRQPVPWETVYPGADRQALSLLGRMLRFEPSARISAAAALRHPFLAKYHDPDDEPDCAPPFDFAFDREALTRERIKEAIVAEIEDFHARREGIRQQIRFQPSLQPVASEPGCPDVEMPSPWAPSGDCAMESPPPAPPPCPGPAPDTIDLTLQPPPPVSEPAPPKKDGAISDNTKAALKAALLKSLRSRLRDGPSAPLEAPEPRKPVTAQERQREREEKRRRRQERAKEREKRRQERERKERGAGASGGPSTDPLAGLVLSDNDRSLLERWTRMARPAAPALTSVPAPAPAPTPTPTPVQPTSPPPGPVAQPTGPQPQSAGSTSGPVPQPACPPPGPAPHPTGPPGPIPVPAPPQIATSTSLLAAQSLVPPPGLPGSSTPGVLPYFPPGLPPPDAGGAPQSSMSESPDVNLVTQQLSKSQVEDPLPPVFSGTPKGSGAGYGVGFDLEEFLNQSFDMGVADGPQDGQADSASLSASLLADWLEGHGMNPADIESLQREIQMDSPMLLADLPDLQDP
Calcium-activated potassium channel subunit alpha-1 (Homo sapiens) + Leucine-rich repeat-containing protein 26 (Homo sapiens), sequence (Q2I0M4 whole entry, looked up, one chain of several): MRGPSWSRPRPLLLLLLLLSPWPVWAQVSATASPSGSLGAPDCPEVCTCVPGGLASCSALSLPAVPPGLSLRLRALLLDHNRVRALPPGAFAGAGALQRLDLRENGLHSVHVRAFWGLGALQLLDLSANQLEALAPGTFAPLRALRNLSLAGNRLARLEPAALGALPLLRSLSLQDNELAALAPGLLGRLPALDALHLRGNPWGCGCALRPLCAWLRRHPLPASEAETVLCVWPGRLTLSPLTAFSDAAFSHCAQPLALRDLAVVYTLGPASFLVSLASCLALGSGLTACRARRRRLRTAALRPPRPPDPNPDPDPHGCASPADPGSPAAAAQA
6-phosphogluconate dehydrogenase, decarboxylating (Homo sapiens), sequence (P52209 whole entry, looked up): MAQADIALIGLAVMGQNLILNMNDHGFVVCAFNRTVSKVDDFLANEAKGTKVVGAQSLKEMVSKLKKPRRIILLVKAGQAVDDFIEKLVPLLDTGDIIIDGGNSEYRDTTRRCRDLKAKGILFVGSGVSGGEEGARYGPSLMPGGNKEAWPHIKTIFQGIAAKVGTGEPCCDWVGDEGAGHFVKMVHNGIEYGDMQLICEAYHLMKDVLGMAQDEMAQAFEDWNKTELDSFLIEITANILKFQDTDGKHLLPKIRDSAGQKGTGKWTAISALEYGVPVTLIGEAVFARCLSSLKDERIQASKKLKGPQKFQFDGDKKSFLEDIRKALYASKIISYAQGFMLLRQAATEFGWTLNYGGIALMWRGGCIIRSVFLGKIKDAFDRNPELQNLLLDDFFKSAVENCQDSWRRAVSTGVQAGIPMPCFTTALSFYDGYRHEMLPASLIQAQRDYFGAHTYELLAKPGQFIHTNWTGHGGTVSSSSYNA

COc1cc2nc(N3CCN(C(=O)c4ccco4)CC3)nc(N)c2cc1OC
1.25: normalised cell number [10, 17]
active: nuclear beta-catenin stimulation ([1]; at 10 µM) 47.5% | viability decrease [3] 80.9% | viability decrease (inhibition) [7] 120% | viability decrease (inhibition) [8] 78.7%
2.19 and 0.838: z-score [11, 19]
7.8%: nuclear beta-catenin stimulation ([1]; stimulation, at 2 µM)
0.98: normalised cell number [10, 16]
inactive: insulin secretion stimulation [2] 0.2% | tube area decrease [4] -2.7% | GLP1 secretion stimulation [5] 9.5% | inhibition of viability [6] 46.9% | inhibition [9] 8.49% | red/green cell ratio (normalised) [10] 1.27 | remaining NAD [12] 10 nM | luciferase signal [13] 128 AU | log fold change Tl+ flux (F380Y) 0.00597 | log fold change Tl+ flux (F380Y/beta2Delta) -0.00919 | log fold change Tl+ flux [14] 0.00974 | log fold change Tl+ flux (R275C) -0.0502 | log fold change Tl+ flux (R275C/beta1) -0.0587 | log fold change Tl+ flux (R275C/beta2Delta) -0.0145
1.14 and 0.169 (inactive): z-score [11, 18]

NC(N)=NC(=O)c1nc(Cl)c(N)nc1N
1.29: normalised cell number [10, 16]
1.1: normalised cell number [10, 17]
-2%: nuclear beta-catenin stimulation ([1]; stimulation, at 2 µM)
inactive: nuclear beta-catenin stimulation ([1]; at 10 µM) 0.7% | insulin secretion stimulation [2] 4.35% | viability decrease [3] 3.2% | tube area decrease [4] 1.1% | GLP1 secretion stimulation [5] 2% | inhibition of viability [6] 3% | viability decrease (inhibition) [7] 1.8% | viability decrease (inhibition) [8] -11.5% | inhibition [9] 7.13% | red/green cell ratio (normalised) [10] 0.85 | z-score [11, 18] -0.14 and -0.352 and 0.738 | remaining NAD [12] 10 nM | luciferase signal [13] 44 AU | log fold change Tl+ flux (F380Y) -0.00821 | log fold change Tl+ flux (F380Y/beta2Delta) -0.0347 | log fold change Tl+ flux [14] 0.0238 | log fold change Tl+ flux (R275C) -0.0162 | log fold change Tl+ flux (R275C/beta1) 0.0417 | log fold change Tl+ flux (R275C/beta2Delta) -0.00743
0.245 and 0.664 and 0.681: z-score [11, 19]

CN(C)CCN(Cc1ccccc1)c1ccccn1
10300 and 8350 and 10800: cell count [15, 22]
inactive: nuclear beta-catenin stimulation ([1]; at 10 µM) 1.1% | insulin secretion stimulation [2] 13% | viability decrease [3] -23.2% | tube area decrease [4] 5.3% | GLP1 secretion stimulation [5] 4.8% | inhibition of viability [6] 13.3% | viability decrease (inhibition) [7] -2.1% | viability decrease (inhibition) [8] -41.1% | inhibition [9] 4.76% | red/green cell ratio (normalised) [10] 0.96 | fold change [15, 20] 1.02 and 1.23 and 0.865 | z-score [11, 18] -0.152 and -0.218 | remaining NAD [12] 10 nM | luciferase signal [13] 32 AU | log fold change Tl+ flux (F380Y/beta2Delta) -0.027 | log fold change Tl+ flux [14] 0.0226 | log fold change Tl+ flux (R275C) 0.027 | log fold change Tl+ flux (R275C/beta1) 0.0111 | log fold change Tl+ flux (R275C/beta2Delta) -0.0395
-0.132 and 0.37: z-score [11, 19]
0.99: normalised cell number [10, 17]
1.94 and 0.367 and 2.89: fold change [15, 21]
active: log fold change Tl+ flux (F380Y) -0.114
1.02: normalised cell number [10, 16]
10100 and 6800 and 12500: cell count [15, 23]
0.8%: nuclear beta-catenin stimulation ([1]; stimulation, at 2 µM)

CC(=O)OCC(=O)[C@@]1(O)CC[C@H]2[C@@H]3CCC4=CC(=O)C=C[C@]4(C)[C@H]3[C@@H](O)C[C@@]21C
inactive: nuclear beta-catenin stimulation ([1]; at 10 µM) 1.2% | insulin secretion stimulation [2] 1% | viability decrease [3] 6.6% | tube area decrease [4] 5.5% | GLP1 secretion stimulation [5] 1.2% | inhibition of viability [6] -4.6% | viability decrease (inhibition) [7] -9.3% | viability decrease (inhibition) [8] -10.8% | inhibition [9] 20% | fold change [15, 20] 0.981 | remaining NAD [12] 10 nM | luciferase signal [13] 60 AU | log fold change Tl+ flux (F380Y) 0.0438 | log fold change Tl+ flux (F380Y/beta2Delta) -0.0297 | log fold change Tl+ flux [14] 0.072 | log fold change Tl+ flux (R275C) -0.0254 | log fold change Tl+ flux (R275C/beta1) 0.0604 | log fold change Tl+ flux (R275C/beta2Delta) 0.0146
0%: nuclear beta-catenin stimulation ([1]; stimulation, at 2 µM)
8020: cell count [15, 22]
0.792: fold change [15, 21]
8180: cell count [15, 23]

C[C@@H](O)[C@H]1C(=O)N2C(C(=O)O)=C(S[C@@H]3CN[C@H](C(=O)N(C)C)C3)[C@H](C)[C@H]12
1.23 and -0.866: z-score [11, 19]
9770 and 10500: cell count [15, 23]
9470 and 9550: cell count [15, 22]
1% and 0.5%: nuclear beta-catenin stimulation ([1]; stimulation, at 2 µM)
inactive: nuclear beta-catenin stimulation ([1]; at 10 µM) -1.7% and -0.1% | insulin secretion stimulation [2] 1.9% and 2% | viability decrease [3] -24.1% and -19.8% | tube area decrease [4] -3.2% and 11.7% | GLP1 secretion stimulation [5] -1.2% and -6.2% | inhibition of viability [6] 3.6% and 6.7% | viability decrease (inhibition) [7] 9.5% and 15.1% | viability decrease (inhibition) [8] -2.2% and -3.6% | fold change [15, 20] 0.969 and 0.909 | z-score [11, 18] 0.815 and 0.0614 | remaining NAD [12] 10 nM | log fold change Tl+ flux (F380Y) 0.000985 | log fold change Tl+ flux (F380Y/beta2Delta) -0.00534 | log fold change Tl+ flux [14] -0.0284 | log fold change Tl+ flux (R275C) -0.0931 | log fold change Tl+ flux (R275C/beta1) -0.0201 | log fold change Tl+ flux (R275C/beta2Delta) -0.042
0.61 and 1.16: fold change [15, 21]

CC(=O)OCC(=O)[C@@]1(O)CC[C@H]2[C@@H]3CCC4=CC(=O)CC[C@]4(C)[C@H]3C(=O)C[C@@]21C
10700 and 11200: cell count [15, 23]
inactive: nuclear beta-catenin stimulation ([1]; at 10 µM) 1.3% | insulin secretion stimulation [2] 2.1% | viability decrease [3] 3.8% | tube area decrease [4] -2.1% | GLP1 secretion stimulation [5] 7% | inhibition of viability [6] -5.5% | viability decrease (inhibition) [7] -2.6% | viability decrease (inhibition) [8] -11.3% | inhibition [9] -3.27% | fold change [15, 20] 0.993 and 0.93 | remaining NAD [12] 10 nM | luciferase signal [13] 28 AU | log fold change Tl+ flux (F380Y) -0.00173 | log fold change Tl+ flux (F380Y/beta2Delta) -0.0255 | log fold change Tl+ flux [14] -0.0083 | log fold change Tl+ flux (R275C) 0.0275 | log fold change Tl+ flux (R275C/beta1) -0.0466 | log fold change Tl+ flux (R275C/beta2Delta) -0.00407
1.87 and 1.55: fold change [15, 21]
10600 and 10400: cell count [15, 22]
0.9%: nuclear beta-catenin stimulation ([1]; stimulation, at 2 µM)

O=C(c1ccccc1)c1ccc2n1CCC2C(=O)O (stereo unspecified)
-0.5%: nuclear beta-catenin stimulation ([1]; stimulation, at 2 µM)
1.2: normalised cell number [10, 16]
-0.239 and 0.894 and -0.237: z-score [11, 19]
1.24: normalised cell number [10, 17]
inactive: nuclear beta-catenin stimulation ([1]; at 10 µM) -0.4% | insulin secretion stimulation [2] 0.8% | viability decrease [3] 3.4% | tube area decrease [4] 15.4% | GLP1 secretion stimulation [5] -3.6% | inhibition of viability [6] -1.1% | viability decrease (inhibition) [7] 1.1% | viability decrease (inhibition) [8] 11.4% | inhibition [9] 6.58% | red/green cell ratio (normalised) [10] 1.03 | z-score [11, 18] 0.234 and -0.244 and -0.284 | remaining NAD [12] 10 nM | luciferase signal [13] 36 AU
